Reference: the supplement of paper PMC11732987, “Enantioselective OTUD7B fragment discovery through chemoproteomics screening and high-throughput optimisation” (Communications Chemistry, 2025)

Tests used:
Experiment in all cases: log2 ratio of Biotin-Ahx-Ub-VS probe labelling (fragment/DMSO); higher = less target engagement (more negative = stronger competition), active = hit call of the paper (q ≤ 0.05, log2 ratio ≤ -1)
Conditions in all cases: compound concentration: 200 uM; treatment time: 3 h
[1] = target: T1, USP42 (UniProt Q9H9J4)
T1 sequence (whole entry): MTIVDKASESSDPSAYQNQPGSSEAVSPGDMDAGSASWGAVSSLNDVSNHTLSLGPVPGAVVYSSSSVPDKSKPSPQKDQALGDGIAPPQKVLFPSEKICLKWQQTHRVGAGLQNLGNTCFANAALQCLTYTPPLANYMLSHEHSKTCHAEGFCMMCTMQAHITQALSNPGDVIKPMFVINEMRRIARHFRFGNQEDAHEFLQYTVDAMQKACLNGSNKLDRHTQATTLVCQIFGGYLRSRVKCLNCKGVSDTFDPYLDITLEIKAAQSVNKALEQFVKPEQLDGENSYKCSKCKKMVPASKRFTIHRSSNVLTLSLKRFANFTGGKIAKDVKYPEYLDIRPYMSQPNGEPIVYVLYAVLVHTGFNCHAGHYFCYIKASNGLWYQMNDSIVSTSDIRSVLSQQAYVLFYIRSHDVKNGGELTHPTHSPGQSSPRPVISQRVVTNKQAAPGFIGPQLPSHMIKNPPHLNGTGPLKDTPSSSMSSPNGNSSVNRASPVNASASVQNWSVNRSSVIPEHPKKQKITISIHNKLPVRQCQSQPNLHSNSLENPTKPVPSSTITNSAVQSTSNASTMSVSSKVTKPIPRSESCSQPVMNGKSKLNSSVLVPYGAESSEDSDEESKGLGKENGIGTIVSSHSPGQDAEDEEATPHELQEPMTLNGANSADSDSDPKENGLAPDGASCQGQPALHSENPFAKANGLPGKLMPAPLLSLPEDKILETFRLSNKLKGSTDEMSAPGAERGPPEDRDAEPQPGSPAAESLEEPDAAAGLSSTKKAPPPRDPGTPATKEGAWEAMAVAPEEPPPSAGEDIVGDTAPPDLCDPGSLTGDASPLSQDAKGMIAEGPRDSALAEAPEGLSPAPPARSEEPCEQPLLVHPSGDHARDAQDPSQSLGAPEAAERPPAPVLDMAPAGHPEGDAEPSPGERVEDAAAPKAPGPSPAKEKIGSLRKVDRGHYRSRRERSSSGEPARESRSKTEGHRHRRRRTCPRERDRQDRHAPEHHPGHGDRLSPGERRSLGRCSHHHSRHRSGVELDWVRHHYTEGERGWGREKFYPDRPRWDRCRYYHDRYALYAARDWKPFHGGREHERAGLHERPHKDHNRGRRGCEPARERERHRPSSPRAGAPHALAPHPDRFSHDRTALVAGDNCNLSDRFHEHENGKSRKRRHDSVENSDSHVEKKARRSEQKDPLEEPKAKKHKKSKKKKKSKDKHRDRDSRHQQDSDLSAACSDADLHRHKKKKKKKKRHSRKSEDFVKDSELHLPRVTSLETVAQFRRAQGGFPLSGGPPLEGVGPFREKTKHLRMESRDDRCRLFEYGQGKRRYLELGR
Method in brief: (§1)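 Labelled DUBs from HEK293T lysate were NeutrAvidin-enriched, digested with LysC and trypsin, and run by diaPASEF LC-MS/MS. Before that, each 495 µg sample in Tris/CHAPS/IGEPAL buffer with protease inhibitors was treated in triplicate with fragment at 200 µM or vehicle for 3 h, then with Biotin-Ahx-Ub-VS at 0.5 µM final for 1 h. Values are average log2 ratios of fragment over vehicle by unpaired t-test, based on global-median-normalised Spectronaut label-free quantities from proteins with ≥2 unique peptides.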

[2] = target: USP46 (UniProt P62068)
Method in brief: as §1

[3] = target: T2, USP47 (UniProt Q96K76)
T2 sequence (whole entry): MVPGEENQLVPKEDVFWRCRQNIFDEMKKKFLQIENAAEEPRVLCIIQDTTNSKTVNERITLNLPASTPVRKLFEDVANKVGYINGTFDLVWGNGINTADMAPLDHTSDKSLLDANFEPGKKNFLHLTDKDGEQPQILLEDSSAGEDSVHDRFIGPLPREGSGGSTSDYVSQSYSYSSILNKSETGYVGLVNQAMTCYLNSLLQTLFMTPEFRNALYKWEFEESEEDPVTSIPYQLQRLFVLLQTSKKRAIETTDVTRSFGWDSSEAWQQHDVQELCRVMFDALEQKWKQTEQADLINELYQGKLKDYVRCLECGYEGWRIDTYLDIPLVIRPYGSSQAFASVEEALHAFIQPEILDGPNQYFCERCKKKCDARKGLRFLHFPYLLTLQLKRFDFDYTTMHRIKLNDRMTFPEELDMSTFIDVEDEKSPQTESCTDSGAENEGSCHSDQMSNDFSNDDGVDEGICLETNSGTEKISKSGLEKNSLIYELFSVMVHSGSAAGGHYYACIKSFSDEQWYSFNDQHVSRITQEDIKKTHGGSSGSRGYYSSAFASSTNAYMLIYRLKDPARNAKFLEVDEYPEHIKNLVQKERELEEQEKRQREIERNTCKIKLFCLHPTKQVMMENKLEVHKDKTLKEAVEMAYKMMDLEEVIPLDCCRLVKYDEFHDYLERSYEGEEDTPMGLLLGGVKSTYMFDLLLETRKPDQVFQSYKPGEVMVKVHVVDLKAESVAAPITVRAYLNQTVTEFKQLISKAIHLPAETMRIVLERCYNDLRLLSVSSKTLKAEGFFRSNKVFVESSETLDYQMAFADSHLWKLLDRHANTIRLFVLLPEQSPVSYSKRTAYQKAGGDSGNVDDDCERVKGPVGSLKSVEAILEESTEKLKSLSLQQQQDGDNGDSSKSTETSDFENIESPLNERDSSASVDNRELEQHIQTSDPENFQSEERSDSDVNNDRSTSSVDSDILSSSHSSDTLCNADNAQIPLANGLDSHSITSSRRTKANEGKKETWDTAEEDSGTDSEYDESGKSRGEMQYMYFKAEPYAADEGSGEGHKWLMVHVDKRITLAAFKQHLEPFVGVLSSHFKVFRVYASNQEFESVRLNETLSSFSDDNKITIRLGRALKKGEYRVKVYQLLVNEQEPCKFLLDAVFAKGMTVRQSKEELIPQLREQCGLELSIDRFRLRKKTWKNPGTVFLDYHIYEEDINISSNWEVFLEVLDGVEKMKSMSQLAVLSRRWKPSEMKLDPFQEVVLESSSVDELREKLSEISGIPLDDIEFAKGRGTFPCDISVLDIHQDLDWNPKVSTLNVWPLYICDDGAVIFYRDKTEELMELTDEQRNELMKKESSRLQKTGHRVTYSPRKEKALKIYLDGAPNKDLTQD
Method in brief: as §1

[4] = target: T3, USP48 (UniProt Q86UV5)
T3 sequence (whole entry): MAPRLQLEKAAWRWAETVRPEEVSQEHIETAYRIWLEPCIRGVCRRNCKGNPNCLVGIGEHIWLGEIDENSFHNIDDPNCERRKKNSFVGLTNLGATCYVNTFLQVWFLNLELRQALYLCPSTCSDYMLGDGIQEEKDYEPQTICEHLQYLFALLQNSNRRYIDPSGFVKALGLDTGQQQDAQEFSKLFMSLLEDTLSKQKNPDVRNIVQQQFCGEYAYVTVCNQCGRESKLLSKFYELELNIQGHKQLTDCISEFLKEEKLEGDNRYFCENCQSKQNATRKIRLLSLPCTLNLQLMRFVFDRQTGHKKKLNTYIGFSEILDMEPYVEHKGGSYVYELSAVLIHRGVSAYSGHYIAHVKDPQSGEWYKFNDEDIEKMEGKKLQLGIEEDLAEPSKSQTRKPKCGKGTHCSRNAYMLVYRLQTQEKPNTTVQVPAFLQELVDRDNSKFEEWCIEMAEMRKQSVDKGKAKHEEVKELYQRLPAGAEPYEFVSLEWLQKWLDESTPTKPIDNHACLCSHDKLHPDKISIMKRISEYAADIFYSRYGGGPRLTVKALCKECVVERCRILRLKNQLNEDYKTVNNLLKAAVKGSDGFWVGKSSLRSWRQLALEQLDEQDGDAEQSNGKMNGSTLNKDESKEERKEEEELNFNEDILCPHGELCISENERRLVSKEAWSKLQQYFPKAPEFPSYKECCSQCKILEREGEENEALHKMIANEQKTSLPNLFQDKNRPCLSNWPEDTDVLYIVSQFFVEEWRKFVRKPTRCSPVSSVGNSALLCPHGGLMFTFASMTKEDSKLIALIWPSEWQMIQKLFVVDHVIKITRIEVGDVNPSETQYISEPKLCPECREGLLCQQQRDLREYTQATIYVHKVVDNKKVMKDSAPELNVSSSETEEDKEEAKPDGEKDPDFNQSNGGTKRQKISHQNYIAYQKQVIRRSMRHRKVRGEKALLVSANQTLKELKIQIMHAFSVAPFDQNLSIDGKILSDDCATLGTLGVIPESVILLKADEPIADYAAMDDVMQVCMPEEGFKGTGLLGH
Method in brief: as §1

[5] = target: T4, USP5 (UniProt P45974)
T4 sequence (whole entry): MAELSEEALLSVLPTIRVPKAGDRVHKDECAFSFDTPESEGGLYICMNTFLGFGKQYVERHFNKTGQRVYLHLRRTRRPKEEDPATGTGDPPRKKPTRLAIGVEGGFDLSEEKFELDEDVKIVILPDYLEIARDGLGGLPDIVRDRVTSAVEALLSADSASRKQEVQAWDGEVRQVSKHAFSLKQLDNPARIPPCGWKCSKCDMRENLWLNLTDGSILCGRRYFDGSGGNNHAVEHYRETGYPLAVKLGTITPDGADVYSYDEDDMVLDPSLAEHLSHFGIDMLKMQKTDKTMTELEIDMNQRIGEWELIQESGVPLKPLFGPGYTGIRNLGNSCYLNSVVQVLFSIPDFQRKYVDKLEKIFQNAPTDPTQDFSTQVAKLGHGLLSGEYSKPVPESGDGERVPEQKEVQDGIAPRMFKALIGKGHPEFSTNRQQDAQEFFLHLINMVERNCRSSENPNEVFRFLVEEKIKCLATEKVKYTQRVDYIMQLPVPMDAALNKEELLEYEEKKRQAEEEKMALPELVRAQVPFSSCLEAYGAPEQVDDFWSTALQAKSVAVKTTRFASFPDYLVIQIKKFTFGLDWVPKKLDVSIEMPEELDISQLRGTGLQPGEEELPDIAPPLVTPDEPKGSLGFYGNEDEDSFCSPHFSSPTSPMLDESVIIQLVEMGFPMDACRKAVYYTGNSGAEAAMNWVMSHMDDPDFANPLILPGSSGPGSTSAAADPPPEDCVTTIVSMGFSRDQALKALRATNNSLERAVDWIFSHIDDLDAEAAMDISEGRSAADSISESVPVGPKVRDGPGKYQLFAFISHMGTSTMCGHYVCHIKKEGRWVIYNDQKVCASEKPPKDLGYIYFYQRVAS
Method in brief: as §1

[6] = target: USP54 (UniProt Q70EL1)
Method in brief: as §1

[7] = target: USP7 (UniProt Q93009)
Method in brief: as §1

[8] = target: T5, USP8 (UniProt P40818)
T5 sequence (whole entry): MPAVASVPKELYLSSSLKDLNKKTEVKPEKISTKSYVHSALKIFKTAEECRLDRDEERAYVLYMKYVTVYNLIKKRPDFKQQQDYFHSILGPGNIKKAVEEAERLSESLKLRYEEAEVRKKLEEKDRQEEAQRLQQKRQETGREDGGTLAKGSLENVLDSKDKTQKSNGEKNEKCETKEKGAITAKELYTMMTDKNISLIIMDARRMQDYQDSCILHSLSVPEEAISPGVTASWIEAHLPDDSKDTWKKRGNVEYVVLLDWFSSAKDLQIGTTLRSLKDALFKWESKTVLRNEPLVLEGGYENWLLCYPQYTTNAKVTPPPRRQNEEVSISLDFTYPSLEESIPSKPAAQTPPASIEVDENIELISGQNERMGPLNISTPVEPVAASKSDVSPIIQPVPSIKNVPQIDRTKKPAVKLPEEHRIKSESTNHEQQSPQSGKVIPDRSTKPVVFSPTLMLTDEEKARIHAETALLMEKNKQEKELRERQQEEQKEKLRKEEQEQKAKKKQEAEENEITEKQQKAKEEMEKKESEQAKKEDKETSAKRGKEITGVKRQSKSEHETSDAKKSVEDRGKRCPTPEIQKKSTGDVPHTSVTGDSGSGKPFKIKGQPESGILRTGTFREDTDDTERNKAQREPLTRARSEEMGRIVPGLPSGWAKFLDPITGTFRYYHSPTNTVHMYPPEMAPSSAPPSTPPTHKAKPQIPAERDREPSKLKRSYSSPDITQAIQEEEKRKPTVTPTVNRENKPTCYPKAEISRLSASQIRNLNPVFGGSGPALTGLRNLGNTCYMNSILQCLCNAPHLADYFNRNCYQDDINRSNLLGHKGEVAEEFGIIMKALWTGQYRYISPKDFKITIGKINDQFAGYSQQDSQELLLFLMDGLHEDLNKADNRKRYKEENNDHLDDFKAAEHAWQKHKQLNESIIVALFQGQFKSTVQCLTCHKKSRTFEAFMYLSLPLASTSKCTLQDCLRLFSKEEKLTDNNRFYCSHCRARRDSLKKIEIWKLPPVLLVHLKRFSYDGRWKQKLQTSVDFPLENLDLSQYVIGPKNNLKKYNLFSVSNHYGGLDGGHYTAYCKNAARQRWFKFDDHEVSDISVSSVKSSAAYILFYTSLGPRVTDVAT
Method in brief: as §1

[9] = target: USP9X (UniProt Q93008)
Method in brief: as §1

[10] = target: UniProt O00487
Method in brief: as §1

Measured: log2 ratio of Biotin-Ahx-Ub-VS probe labelling

Sequence of USP54 (Q70EL1 whole entry): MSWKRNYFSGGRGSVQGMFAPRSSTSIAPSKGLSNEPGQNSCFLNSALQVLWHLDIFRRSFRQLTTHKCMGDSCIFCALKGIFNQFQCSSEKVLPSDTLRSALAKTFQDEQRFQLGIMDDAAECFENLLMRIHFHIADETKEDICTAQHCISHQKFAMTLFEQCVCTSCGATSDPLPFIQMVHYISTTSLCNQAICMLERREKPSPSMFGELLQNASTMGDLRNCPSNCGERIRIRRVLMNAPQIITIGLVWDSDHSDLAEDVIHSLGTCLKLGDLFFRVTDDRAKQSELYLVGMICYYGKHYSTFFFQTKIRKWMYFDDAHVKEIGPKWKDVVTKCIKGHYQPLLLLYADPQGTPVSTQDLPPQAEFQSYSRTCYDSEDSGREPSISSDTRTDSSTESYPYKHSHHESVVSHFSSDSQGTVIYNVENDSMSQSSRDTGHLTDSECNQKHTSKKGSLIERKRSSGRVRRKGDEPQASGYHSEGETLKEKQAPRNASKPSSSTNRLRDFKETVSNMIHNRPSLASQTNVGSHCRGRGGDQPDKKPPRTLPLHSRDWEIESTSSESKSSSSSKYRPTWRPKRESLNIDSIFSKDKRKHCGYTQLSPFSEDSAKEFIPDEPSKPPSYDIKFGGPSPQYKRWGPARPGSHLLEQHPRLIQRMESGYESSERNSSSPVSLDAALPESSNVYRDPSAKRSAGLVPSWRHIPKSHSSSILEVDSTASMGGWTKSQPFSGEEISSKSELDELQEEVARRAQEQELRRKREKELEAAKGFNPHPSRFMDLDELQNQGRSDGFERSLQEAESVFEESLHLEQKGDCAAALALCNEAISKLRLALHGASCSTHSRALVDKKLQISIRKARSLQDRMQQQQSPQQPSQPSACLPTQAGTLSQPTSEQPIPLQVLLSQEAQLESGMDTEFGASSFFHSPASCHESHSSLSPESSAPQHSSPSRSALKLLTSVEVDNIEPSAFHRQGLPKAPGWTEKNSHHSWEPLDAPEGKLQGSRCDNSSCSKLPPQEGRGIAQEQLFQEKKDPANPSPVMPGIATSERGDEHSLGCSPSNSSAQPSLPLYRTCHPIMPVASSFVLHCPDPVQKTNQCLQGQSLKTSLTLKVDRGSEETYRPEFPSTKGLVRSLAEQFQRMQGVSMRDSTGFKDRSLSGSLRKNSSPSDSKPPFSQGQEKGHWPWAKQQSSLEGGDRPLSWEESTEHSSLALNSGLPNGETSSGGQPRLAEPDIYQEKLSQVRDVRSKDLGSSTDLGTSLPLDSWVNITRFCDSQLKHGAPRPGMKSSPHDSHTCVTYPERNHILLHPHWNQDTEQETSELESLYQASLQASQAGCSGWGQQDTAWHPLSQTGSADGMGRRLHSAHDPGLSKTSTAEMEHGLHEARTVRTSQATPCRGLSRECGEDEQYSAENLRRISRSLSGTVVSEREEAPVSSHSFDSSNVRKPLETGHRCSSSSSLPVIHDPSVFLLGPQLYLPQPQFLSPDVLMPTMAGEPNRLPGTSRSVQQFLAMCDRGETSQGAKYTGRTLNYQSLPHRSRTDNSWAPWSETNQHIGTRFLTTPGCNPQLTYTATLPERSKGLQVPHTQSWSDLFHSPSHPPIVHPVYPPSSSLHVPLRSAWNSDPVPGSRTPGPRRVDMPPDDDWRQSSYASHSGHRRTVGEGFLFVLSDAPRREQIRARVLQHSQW
Sequence of UniProt O00487 (O00487 whole entry): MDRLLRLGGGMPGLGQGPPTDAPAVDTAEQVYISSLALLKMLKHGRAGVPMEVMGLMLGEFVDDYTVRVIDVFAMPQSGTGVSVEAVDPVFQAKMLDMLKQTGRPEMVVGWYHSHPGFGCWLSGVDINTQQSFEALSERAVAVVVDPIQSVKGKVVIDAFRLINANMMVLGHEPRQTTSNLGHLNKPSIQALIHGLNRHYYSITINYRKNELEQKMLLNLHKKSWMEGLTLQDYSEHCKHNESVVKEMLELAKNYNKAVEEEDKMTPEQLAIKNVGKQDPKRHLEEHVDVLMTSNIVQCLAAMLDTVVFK
Sequence of USP7 (Q93009 whole entry, looked up): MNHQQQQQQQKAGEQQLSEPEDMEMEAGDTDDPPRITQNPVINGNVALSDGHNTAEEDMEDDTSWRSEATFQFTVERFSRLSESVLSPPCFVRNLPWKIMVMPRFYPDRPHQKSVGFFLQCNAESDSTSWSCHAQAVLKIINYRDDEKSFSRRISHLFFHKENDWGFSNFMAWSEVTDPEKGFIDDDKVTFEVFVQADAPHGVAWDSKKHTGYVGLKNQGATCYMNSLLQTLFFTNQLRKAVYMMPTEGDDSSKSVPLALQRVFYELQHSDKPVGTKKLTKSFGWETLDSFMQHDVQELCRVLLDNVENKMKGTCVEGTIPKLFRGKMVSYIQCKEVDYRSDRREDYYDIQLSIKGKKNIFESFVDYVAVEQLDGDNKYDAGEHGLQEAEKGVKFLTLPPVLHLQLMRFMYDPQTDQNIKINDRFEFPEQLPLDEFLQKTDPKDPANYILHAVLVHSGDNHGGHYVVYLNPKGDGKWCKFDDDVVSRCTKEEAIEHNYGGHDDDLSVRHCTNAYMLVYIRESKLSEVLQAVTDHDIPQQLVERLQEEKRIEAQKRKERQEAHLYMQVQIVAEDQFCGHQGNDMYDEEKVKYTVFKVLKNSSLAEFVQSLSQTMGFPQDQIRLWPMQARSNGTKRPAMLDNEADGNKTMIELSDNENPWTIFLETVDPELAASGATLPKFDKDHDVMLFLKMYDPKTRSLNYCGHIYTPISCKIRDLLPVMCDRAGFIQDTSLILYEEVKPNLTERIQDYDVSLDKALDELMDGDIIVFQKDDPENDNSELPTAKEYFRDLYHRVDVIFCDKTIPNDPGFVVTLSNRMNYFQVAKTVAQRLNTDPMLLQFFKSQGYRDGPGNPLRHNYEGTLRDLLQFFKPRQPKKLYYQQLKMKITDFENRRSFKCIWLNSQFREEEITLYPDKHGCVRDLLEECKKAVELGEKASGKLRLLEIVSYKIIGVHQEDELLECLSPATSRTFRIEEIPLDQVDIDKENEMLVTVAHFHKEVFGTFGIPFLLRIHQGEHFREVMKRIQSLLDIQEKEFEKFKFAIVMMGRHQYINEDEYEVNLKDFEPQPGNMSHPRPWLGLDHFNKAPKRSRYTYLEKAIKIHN
Sequence of USP46 (P62068 whole entry): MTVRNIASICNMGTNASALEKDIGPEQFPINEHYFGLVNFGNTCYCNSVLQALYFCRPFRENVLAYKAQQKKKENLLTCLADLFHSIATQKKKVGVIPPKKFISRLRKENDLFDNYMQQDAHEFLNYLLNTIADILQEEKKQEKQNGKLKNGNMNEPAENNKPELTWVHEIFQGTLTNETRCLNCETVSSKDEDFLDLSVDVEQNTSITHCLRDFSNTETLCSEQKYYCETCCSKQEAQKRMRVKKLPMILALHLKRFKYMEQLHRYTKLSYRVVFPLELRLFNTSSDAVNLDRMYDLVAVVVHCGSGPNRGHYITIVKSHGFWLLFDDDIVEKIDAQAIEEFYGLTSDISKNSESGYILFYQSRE

Cc1ccc(CC(CO)CNC(=O)CCl)cc1 (stereo not given)
inactive: [1] -0.0167 | [2] -0.000866 | [3] -0.102 | [4] -0.405 | [5] -0.182 | [6] 0.455 | [7] -0.381 | [8] -0.322 | [9] -0.363 | [10] -0.242
